Results published in PubChem BioAssay (NCI).
About 79,000 compounds went through this panel and 15% of them were active in at least one assay; those are over-represented in the sample as a whole. No stated cut-off is given here; in the data, active means growth inhibition above about 70%; inactive means the rest. *1 amine or outer side, *2 acyl side, *3 side chain or, on linkers, in order; H or OH if unused. Where a SMILES comes first, the peptide text is derived from it. The star is where a group is joined. γGlu = O=C(O)[CH](CCC(=O)[*:2])N[*:1]; NHOH = ON*

Columns and labels:
[1] = NCI Yeast Anticancer Drug Screen. Data for the rad50 strain (AID 155);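 further: 0% = growth of vehicle-only cultures of the same strain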; details: S. cerevisiae rad50 strain growth inhibition; at 50.0 µM; stronger effect = higher value
How it was run: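 Inhibition values express reduced yeast growth in compound-treated cultures relative to vehicle-treated controls.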

[2] = NCI Yeast Anticancer Drug Screen. Data for the mec2-1 strain (AID 157); details: S. cerevisiae mec2-1 strain, at 50.0 µM, stronger effect = higher value
How it was run: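 mec2-1 yeast strain, carrying an alteration in DNA damage repair or cell cycle control, was exposed to compounds; growth inhibition was measured relative to vehicle-treated controls.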

[3] = NCI Yeast Anticancer Drug Screen. Data for the sgs1 mgt1 strain (AID 161);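 further: 0% = growth of cultures given vehicle only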; details: S. cerevisiae sgs1 mgt1 strain, at 50.0 µM, stronger effect = higher value
How it was run: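 This yeast growth screen uses a strain with defined DNA-repair lesions; compound-treated growth is compared with vehicle-treated growth.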

[4] = NCI Yeast Anticancer Drug Screen. Data for the cln2 rad14 strain (AID 165);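 further: 0% = growth equal to vehicle treated cultures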; details: S. cerevisiae cln2 rad14 strain, at 50.0 µM, stronger effect = higher value
How it was run: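 Yeast carrying cln2 and rad14 alterations (cell cycle control and DNA damage repair) were exposed to compounds. Growth inhibition was measured against vehicle-treated controls.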

[5] = NCI Yeast Anticancer Drug Screen. Data for the bub3 strain (AID 167); details: S. cerevisiae bub3 mutant strain, at 50.0 µM, stronger effect = higher value
How it was run: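 Steps: expose the mutant yeast strain to compound; grow alongside vehicle-treated cultures; measure growth; express inhibition against the vehicle cultures.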

[6] = NCI Yeast Anticancer Drug Screen. Data for the mlh1 rad18 strain (AID 175); details: S. cerevisiae mlh1 rad18 strain growth inhibition; at 50.0 µM; stronger effect = higher value
How it was run: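 Growth inhibition of the yeast strain was measured after compound exposure and expressed relative to vehicle-treated controls. The strain carries defined defects in DNA damage repair.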

Measured: growth inhibition

O=C(Cl)c1cc(C(=O)Cl)cc(C(=O)Cl)c1
inactive: [1] -28.6% | [2] -51.2% | [3] -24.2% | [4] 7.15% | [5] -28.4% | [6] -28.6%

CC(=O)Nc1ccc(/C=C2\SC(=S)N(/C=C3/C(=O)N(c4ccccc4)N=C3C)C2=O)cc1
inactive: [1] 12.6% | [2] -3% | [3] 4% | [4] 7% | [5] -2.85% | [6] 7%

CCCOC(=O)c1ccccc1C(=O)OC1CCCCC1
inactive: [1] 8% | [2] -2.05% | [3] 9.2% | [4] -18% | [5] -2.4% | [6] -8.65%

CC1=C(C)C(N(C)C)CS(=O)(=O)O1 (stereo unspecified)
inactive: [1] 6.35% | [2] -18.4% | [3] -0.7% | [4] -47% | [5] -11.2% | [6] -7.9%

C[N+](C)([O-])Cc1ccccc1
inactive: [1] -12.9% | [2] -27.4% | [3] -19.4% | [4] -0.8% | [5] -5.2% | [6] -16.9%

O=C1/C(=C/c2ccc(C(=O)O)cc2)CNC/C1=C\c1ccc(C(=O)O)cc1
inactive: [1] -7.4% | [2] -14.9% | [3] -3.05% | [4] -15.4% | [5] 3.8% | [6] -11.8%

COCCOC(=O)Nc1c(Cl)cccc1Cl
inactive: [1] 1.45% | [2] -18.5% | [3] -8.35% | [4] 5.3% | [5] -25.6% | [6] -8.2%

CC(=O)Nc1ccc(OCc2ccccc2)cc1[N+](=O)[O-]
inactive: [1] 20.5% | [2] -11.9% | [3] 9.75% | [4] 10.2% | [5] 6.85% | [6] 28.2%

Cn1nc(-c2ccccc2)c(C(=O)/C=C/c2ccc(F)cc2)c(N2CCOCC2)c1=O
inactive: [1] -34.9% | [2] -34% | [3] -54.8% | [4] 5.9% | [5] -21.6% | [6] -15.8%

NC(CCC(=O)NC(CCC(=O)NO)C(=O)NCC(=O)O)C(=O)O (stereo unspecified) (γGlu-Glu(NHOH)-Gly-OH; configuration not given here)
inactive: [1] -29.5% | [2] -3.2% | [3] -11.6% | [4] 2.05% | [5] -4.85% | [6] -42.5%

OC(C1COCO1)C1OCOC1C1COCO1 (stereo unspecified)
inactive: [1] 21.6% | [2] 9.45% | [3] 3.2% | [4] 3.55% | [5] -11.2% | [6] 6.15%

Cc1ccc(C(C)C)c(O)c1NC(=S)N/N=C\c1cc(Cl)ccc1O
inactive: [1] -4.55% | [2] 22.8% | [3] -13.9% | [4] 7.6% | [5] -14.2% | [6] 17.4%

OC1CCCSc2ccccc21 (stereo unspecified)
inactive: [1] 19.6% | [2] 1% | [3] -4.8% | [4] 8% | [5] 2.8% | [6] -1.45%

CC1OC(C)(CCc2ccccc2)OC1C (stereo unspecified)
inactive: [1] 0.4% | [2] -46.8% | [3] 11.7% | [4] -12.2% | [5] -21.6% | [6] -8%

CCC(=O)c1ccc(OC(C)=O)cc1
inactive: [1] 36% | [2] -4.75% | [3] -4.85% | [4] -23.4% | [5] 5.7% | [6] 4.65%

C(CC1CCNCC1)CC1CCNCC1
inactive: [1] -39.7% | [2] -19.1% | [3] -20.3% | [4] -23.8% | [5] 12.2% | [6] -64.7%

CC1SCC(=O)N1c1nncs1 (stereo unspecified)
inactive: [1] -3.05% | [2] -0.75% | [3] -51.9% | [4] -46.2% | [5] -2.1% | [6] -46.6%

CCCCCSC1CCCC1
inactive: [1] 35% | [2] -10% | [3] 7.65% | [4] -2.2% | [5] 9.5% | [6] 28.7%

CCNC(=O)OCCN(C)CCOC(=O)NCC
inactive: [1] -10% | [2] 9.55% | [3] -4.15% | [4] -20% | [5] -7.7% | [6] -0.7%

Cc1c(I)sc(I)c1I
inactive: [1] 39.6% | [2] 1.75% | [3] 30.9% | [4] 12.9% | [5] 4.1% | [6] 12.6%

CCOC(=O)c1ccc(OCC)cc1O
inactive: [1] 2.25% | [2] -8% | [3] 0.6% | [4] -17.6% | [5] -30.4% | [6] -15.8%

OCC(O)C(O)C(O)C(O)C(O)[C@@H](O)c1nc2ccccc2[nH]1 (stereo partly specified)
inactive: [1] -9.2% | [2] -5.4% | [3] -12.3% | [4] -16.9% | [5] 50.1% | [6] 6.6%

O=C(O)C1CC1Br (stereo unspecified)
inactive: [1] 9.15% | [2] -15.3% | [3] -3.65% | [4] -14.4% | [5] 2.45% | [6] 5.8%

COc1ccc(-c2oc3ccc(C)cc3c(=O)c2O)cc1
inactive: [1] 6.9% | [2] -8% | [3] -14.8% | [4] 14.8% | [5] -5.7% | [6] -26.8%

COc1ccc(CCN2C(=O)c3cccc4c(Br)ccc(c34)C2=O)cc1
inactive: [1] 23.8% | [2] 1.3% | [3] 18.6% | [4] 14.5% | [5] 44.6% | [6] 35.9%

N[n+]1ccccc1
inactive: [1] -9.45% | [2] -6.85% | [3] -9.1% | [4] -37.4% | [5] -4.65% | [6] -2.6%

CCCCC1SC2=NCCN2C1(O)c1ccc(Cl)cc1 (stereo unspecified)
inactive: [1] 14.6% | [2] 3.55% | [3] 28.9% | [4] 18% | [5] 31.3% | [6] 26.5%

COc1ccc(C(=CC2=CC(=O)C3=C(CCCC3)C2=O)c2ccc(OC)cc2)cc1
inactive: [1] 19.8% | [2] -4.25% | [3] -4.6% | [4] -3.7% | [5] 0.55% | [6] 7.2%

COc1ccc(CCN(C)C(c2ccccc2)c2ccccc2)cc1OC
inactive: [1] -2.8% | [2] -6.65% | [3] 10.9% | [4] 3.75% | [5] 4.75% | [6] 3.3%

COC(=O)/C(=N\NC(C)(C)C)C(C(=O)C(=O)Nc1cc(C)ccc1C)c1nc2ccccc2[nH]c1=O (stereo unspecified)
inactive: [1] -18.8% | [2] -6.9% | [3] -1.5% | [4] 18.8% | [5] -7.95% | [6] -17.8%

C=C(C)[N+]([O-])=NC
inactive: [1] -6.75% | [2] 3.5% | [3] -2.8% | [4] 30.1% | [5] -10.8% | [6] 0.75%

CC(C)(c1ccc(O)c([N+](=O)[O-])c1)c1ccc(O)c([N+](=O)[O-])c1
inactive: [1] -2.65% | [2] -2.75% | [3] -4.6% | [4] -26.4% | [5] -2.9% | [6] 7.2%

CCCOC(=O)/C=C/c1ccc(OC)cc1
inactive: [1] -10.7% | [2] -18.9% | [3] -16.1% | [4] -12.2% | [5] -14.4% | [6] -27.4%

Cc1c(C(=O)C/C(=N\O)C(=O)Nc2cc(Cl)c(Cl)cc2Cl)[n+](=O)c2ccccc2n1[O-]
inactive: [1] 21.8% | [2] 14.3% | [3] 22.1% | [4] 14.7% | [5] 21.4% | [6] 32.4%

CC(C)CC1N=C(OCc2ccccc2)OC1=O (stereo unspecified)
inactive: [1] -16.6% | [2] -79.5% | [3] -20.4% | [4] -15.7% | [5] 5.25% | [6] -14.2%

C/C(=N/N)c1sc(-c2nc(C)c(/C(C)=N\N)s2)nc1C
inactive: [1] 32.9% | [2] -31.1% | [3] -26.9% | [4] -16% | [5] -18.1% | [6] -11.3%

C(=C\c1ccc(-c2ccccc2)cn1)/c1ccccc1
inactive: [1] -8.5% | [2] -15.8% | [3] -3.45% | [4] -26.6% | [5] 24.8% | [6] -12%

CC(=O)OCC1OC(n2ccc(=O)[nH]c2=O)C(NC(=O)C(F)(F)F)C(OC(C)=O)C1OC(C)=O (stereo unspecified)
inactive: [1] 2.4% | [2] -5.4% | [3] -11.2% | [4] -11.2% | [5] -2.05% | [6] -11.7%

O=C1c2cc3c(cc2CC12Cc1ccc4c(c1C2=O)CCCC4)CCCC3 (stereo unspecified)
inactive: [1] -3.15% | [2] -4.15% | [3] -10.4% | [4] 3.6% | [5] 7.35% | [6] 9.8%

CC(C)(C)CC(C)(C)c1cc2c(O)c(c1)Cc1cc(C(C)(C)CC(C)(C)C)cc(c1O)Cc1cc(C(C)(C)CC(C)(C)C)cc(c1O)Cc1cc(C(C)(C)CC(C)(C)C)cc(c1O)Cc1cc(C(C)(C)CC(C)(C)C)cc(c1O)C2
inactive: [1] 20.5% | [2] 33.4% | [3] 8.75% | [4] 31.4% | [5] 6.3% | [6] 24.2%

CC(=O)c1c(C)c(Cl)c(C)c(Cl)c1O
inactive: [1] -14.6% | [2] 2.75% | [3] 17.6% | [4] 7.4% | [5] 26.4% | [6] 7%
